From PubChem BioAssay
The list is not random: actives were taken first. Their share in the collection is about 3.4%.
PLCb3 inh = human PLC-beta3 inhibitors, primary screen, biochemical, fluorescence | inhibition, % at 12.2 µM | Purified PLC-beta3, fluorogenic substrate | 1-phosphatidylinositol 4,5-bisphosphate phosphodiesterase beta-3 (Homo sapiens), Q01970 | 370,000 tested, 0.18% active | AID 720704, 2013; in the data active means inhibition above about 11%;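 further: 0% = median of compound wells on plate and 100% = full blocker control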
ADAM10 inh = human ADAM10 inhibitors, primary screen, biochemical, QFRET, HTS; 370,000 tested, 0.62% active; recombinant ADAM10, EDANS/DABCYL FRET peptide cleavage, 3 h; AID 720582, 2013; inhibition, % at 7 µM;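 active means inhibition above a per-campaign cutoff equal to the mean of compounds falling between control-based bounds plus 3 SD, cut at about 20% in these data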;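 further: 0% = DMSO wells while the 100% control is not disclosed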
ADAM17 inh = ADAM17 inhibitors, primary screen, biochemical, QFRET | Disintegrin and metalloproteinase domain-containing protein 17 (Homo sapiens), P78536 | recombinant ADAM17, EDANS/DABCYL FRET peptide cleavage | inhibition, % at 6.95 µM | 370,000 tested, 0.83% active;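 active means inhibition above the mean of compounds lying between control limits plus 3 SD, set per campaign, cut at about 8.5% in these data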;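 further: 0% = DMSO-only wells as the low control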
sPLA2-III inh = human group III sPLA2 inhibitors, primary screen, biochemical, QFRET, BODIPY PC-A2 liposome substrate; QFRET BODIPY PC-A2 liposome hydrolysis, fluorescence; 370,000 tested, 0.56% active; AID 743126, 2013; inhibition, % at 12.2 µM;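 active means inhibition above mean plus 3 SD of compounds lying within the high and low control bounds, cut at about 19% in these data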;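 further: 0% = median of test compound wells and 100% = no enzyme DMSO wells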
PLCg1 inh = PLC-gamma1 enzyme inhibitors, primary screen, biochemical, fluorescence, purified enzyme; 1-phosphatidylinositol 4,5-bisphosphate phosphodiesterase gamma-1 (Homo sapiens), P19174; 370,000 tested, 0.84% active; inhibition, % at 12.2 µM; AID 720700, 2013; fluorogenic substrate; in the data active means inhibition above about 9.5%
KLK7 zymogen act = proKLK7 zymogen activators, primary screen, biochemical, fluorescence intensity. Kallikrein-7 (Homo sapiens), P49862. purified proKLK7, EDANS-DABCYL substrate fluorescence; 100% is mature enzyme control, 0% vehicle. activation, % at 7 µM. 370,000 tested, 0.9% active. AID 652039, 2013;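 active means activation above the mean of all tested compounds plus 3 SD, computed per campaign excluding outliers beyond control limits, cut at about 13% in these data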
Target sequence (P49862 whole entry, looked up): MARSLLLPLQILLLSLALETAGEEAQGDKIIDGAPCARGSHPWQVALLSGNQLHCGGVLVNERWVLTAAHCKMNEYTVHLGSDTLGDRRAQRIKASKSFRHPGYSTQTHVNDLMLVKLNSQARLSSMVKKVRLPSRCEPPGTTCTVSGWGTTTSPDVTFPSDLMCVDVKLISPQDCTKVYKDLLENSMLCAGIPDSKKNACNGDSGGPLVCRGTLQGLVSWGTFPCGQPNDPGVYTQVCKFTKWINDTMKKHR
ADAM10 confirm = human ADAM10 inhibitors, confirmation, biochemical, QFRET, triplicate; shares compounds with ADAM10 inh; ADAM10 QFRET peptide cleavage, EDANS fluorescence; inhibition, % at 6.95 µM; 2,100 tested, 1% active; AID 743208, 2013;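 active means inhibition above about 20% chosen separately for each screening run, limit read from the data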;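 further: 0% = DMSO wells and 100% = marimastat wells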
ADAM17 counter = ADAM17 inhibitors, counter-screen for ADAM10 exosite inhibitor project, biochemical, QFRET, high throughput; 2,100 tested, 0.5% active; inhibition, % at 6.95 µM; shares compounds with ADAM10 inh; ADAM17 QFRET peptide cleavage, EDANS fluorescence;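 active means mean triplicate inhibition above the solvent-only control wells' mean plus 3 SD, cut at about 12% in these data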;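 further: 0% = DMSO wells and 100% = marimastat wells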
* marks the source's active call; other numbers are inactive results; x = not tested or not shown.

SMILES	PLCb3 inh	ADAM10 inh	ADAM17 inh	sPLA2-III inh	PLCg1 inh	KLK7 zymogen act	ADAM10 confirm	ADAM17 counter
CC(C)Oc1ccc(Oc2ccc(C#C[C@H](C)N3C(=O)c4ccccc4C3=O)cc2)cn1	1	1	-3	2	2	x	x	x
CSc1ccc(Cn2c(C)c(C(=O)NCc3ccc4c(c3)OCCO4)sc2=O)cc1	1	20*	6	-9	6	1	5	1
O=C(CCN1C(=O)C2C3C=CC(C3)C2C1=O)NC1CCCCC1 (stereo not drawn)	-4	-2	-1	-1	1	0	x	x
CCOC(=O)N1CCC(N2CCN(S(=O)(=O)c3ccc([N+](=O)[O-])cc3)CC2)CC1	-5	5	-1	-2	0	0	x	x
COC(=O)C1=CN(c2ccc(OC)cc2)C(N)=C(C#N)C1c1ccccc1F (stereo not drawn)	-40	-5	-4	6	-27	-2	x	x
Cc1ccccc1NC(=O)NCCc1nc2ccccc2[nH]1	2	3	-2	0	4	1	x	x
Cc1cccc(N2CCN(S(=O)(=O)c3ccc4c(c3)CC(=O)N4C)CC2)c1C	-4	21*	1	-22	-1	0	1	1
Cc1ccc2occ(/C=N/NC(=O)c3ccccc3Br)c(=O)c2c1	-10	-12	0	-8	-4	2	x	x
Cc1nc(SCC(=O)N2CCC(Cc3ccccc3)CC2)[nH]c(=O)c1C	-1	6	0	1	-1	0	x	x
CCCC1CCC2(CC1)CCC2OC(=O)Nc1c(OC)cccc1OC (stereo not drawn)	-7	-2	-3	11	2	x	x	x
O=C(NCc1ccccc1)[C@H]1CCCN1	4	-3	-3	17	-1	0	x	x
COc1ccccc1C(=O)NCCC(=O)Nc1ccc(S(=O)(=O)N2CC(C)CC(C)C2)cc1 (stereo not drawn)	0	29*	9.6*	-62	6	1	3	1
C/C(CC(=O)Nc1cc(Cl)ccc1Cl)=N\NC(=O)COc1cccc(C)c1	-1	20*	2	-6	4	-1	2	0
CC(C)Oc1ccc(NC(=O)c2ccncc2)cc1	1	78*	-1	1	-1	0	-2	0
CC(C)[C@H](NC(=O)C1CCN(C(=O)[C@@H]2CCCN2)CC1)C(=O)NCc1ccc(F)cc1	5	-10	2	0	1	0	x	x
CCCCCCCCN1C(=O)[C@@H](CC(=O)NCCCCc2ccccc2)C[C@@]2(C(=O)OC)C1=C[C@H](C(C)(C)C)O[C@@H]2C	1	-3	-4	0	-3	-1	x	x
CCOC(=O)c1c(C)[nH]c(N=Nc2cccc(OC)c2)c1C	-7	9	1	-14	2	0	x	x
Cc1ccc(NCC(=O)Nc2cccc(S(=O)(=O)N(C)C)c2)cc1S(=O)(=O)N1CCCCCC1	4	24*	8	-32	4	0	2	0
C[C@@H]1CN([C@H](C)CO)C(=O)c2cc(NC(=O)Nc3ccc(C(F)(F)F)cc3)ccc2O[C@H]1CN(C)C(=O)Nc1ccc(F)cc1	-3	35*	8	-30	0	1	8	2
O=C(CSc1nnc(-c2ccncc2)n1-c1ccccc1)Nc1ccc2c(c1)OCCO2	-1	-1	-1	4	0	1	x	x
OC(CC1CC12c1ccccc1-c1ncccc12)(c1ccccc1)c1ccccc1 (stereo not drawn)	2	24*	4	-16	2	0	7	2
O=C(Nc1cccc(Cl)c1)OCCOC(=O)Nc1cccc(Cl)c1	-1	21*	8	-11	-2	1	4	2
CCOC(=O)Cc1csc(NC(=O)CSc2ncnc3c2cnn3-c2ccccc2Cl)n1	1	26*	8	-19	3	1	1	2
CC(=O)c1ccc(NC(=O)CSc2nc(Nc3ccccc3)nc(N3CCOCC3)n2)cc1	-6	-3	-3	7	1	0	x	x
O=C(NNC(=S)NCc1ccco1)c1ccc(Cl)s1	-3	-2	-3	-14	-8	1	x	x
SMILES	PLCb3 inh	ADAM10 inh	ADAM17 inh	sPLA2-III inh	PLCg1 inh	KLK7 zymogen act	ADAM10 confirm	ADAM17 counter
CNc1cccc(-c2cc(OC)c(OC)c(OC)c2)n1	-7	-64	-18	6	-7	0	x	x
COc1ccc(OC)c(N=c2ssnc2Cl)c1	-5	12	1	7	-4	0	x	x
Cn1c(N/N=C/c2cccs2)nc2c1c(=O)n(Cc1ccccc1)c(=O)n2C	0	26*	5	-10	-7	-1	9	5
CC(CC(=O)O)CC(=O)Nc1cc([N+](=O)[O-])ccc1O (stereo not drawn)	-26	20*	1	5	1	0	4	1
CCCCn1c(SCc2nc(N)nc(Nc3ccccc3C)n2)nc2ccccc2c1=O	1	21*	4	-16	-1	1	15	5
Nc1[nH]c(C(=O)c2ccccc2)c(-c2ccc3c(c2)OCO3)c1C(=O)NCCc1c[nH]c2ccccc12	-11	27*	8	-34	-8	1	6	3
Cc1ccc2c(c1)/C(=C/c1ccc(F)cc1)C(=O)N2	-6	22*	3	-1	-7	-1	1	0
O=S(=O)(Nc1ccc(N=Nc2ccccc2)cc1)c1ccccc1	6	20*	8	-60	7	0	7	1
